Measurements published in PubChem BioAssay (NCI).
Compounds without any hit were thinned out: in the full panel of roughly 79,000, 15% have a hit. Unmarked numbers belong to inactive results. Active and inactive are the calls of the source. Cut-off read from the data, not from the text of the source: active = growth inhibition above about 70%; inactive = the rest.

Assays:
[1] = NCI Yeast Anticancer Drug Screen. Data for the rad50 strain (AID 155);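 note: 0% = growth of vehicle-only cultures of the same strain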; settings: S. cerevisiae rad50 strain growth inhibition; at 50.0 µM; stronger effect = higher value
How it was run: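 Vehicle-treated cultures provide the reference for the growth inhibition reported for compound-exposed, repair-deficient yeast.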

[2] = NCI Yeast Anticancer Drug Screen. Data for the mec2-1 strain (AID 157); settings: S. cerevisiae mec2-1 strain, at 50.0 µM, stronger effect = higher value
How it was run: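 Vehicle-treated cultures served as reference for growth inhibition of compound-exposed mec2-1 yeast.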

[3] = NCI Yeast Anticancer Drug Screen. Data for the sgs1 mgt1 strain (AID 161);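 note: 0% = growth of cultures given vehicle only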; settings: S. cerevisiae sgs1 mgt1 strain, at 50.0 µM, stronger effect = higher value
How it was run: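 Read-out: growth inhibition vs vehicle controls. Cells: mutant yeast strain deficient in DNA damage repair.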

[4] = NCI Yeast Anticancer Drug Screen. Data for the cln2 rad14 strain (AID 165);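 note: 0% = growth equal to vehicle treated cultures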; settings: S. cerevisiae cln2 rad14 strain, at 50.0 µM, stronger effect = higher value
How it was run: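 Each compound was tested on cln2 rad14 yeast. Inhibition of growth was calculated against vehicle-exposed controls.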

[5] = NCI Yeast Anticancer Drug Screen. Data for the bub3 strain (AID 167); settings: S. cerevisiae bub3 mutant strain, at 50.0 µM, stronger effect = higher value
How it was run: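 Mutant yeast screening strain plus compound; vehicle-treated cultures serve as the 0% inhibition reference.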

[6] = NCI Yeast Anticancer Drug Screen. Data for the mlh1 rad18 strain (AID 175); settings: S. cerevisiae mlh1 rad18 strain growth inhibition; at 50.0 µM; stronger effect = higher value
How it was run: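 Vehicle-treated cultures served as the reference for growth inhibition in a yeast strain carrying DNA damage repair alterations exposed to each compound.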

| SMILES | growth inhibition [1] | growth inhibition [2] | growth inhibition [3] | growth inhibition [4] | growth inhibition [5] | growth inhibition [6] |
| --- | --- | --- | --- | --- | --- | --- |
| CC(C)OC(=O)c1cc(N)ccc1Cl | 29.1% | 23.4% | 17.4% | 2.45% | 38.4% | 34% |
| S=c1nn[nH]n1C1CCCCC1 | 8.05% | -14.3% | -1.8% | 4.1% | 0.85% | 9.95% |
| O=C(OC1COC(n2c(=O)oc3ccc(Cl)cc32)C(OC(=O)c2ccccc2)C1OC(=O)c1ccccc1)c1ccccc1 (stereo not given) | 8% | 2.5% | 6.8% | -13.2% | -1.1% | 10.7% |
| CCn1c(O)c(C=Nc2ccccc2)s/c1=N/Nc1nc(C)cs1 | -45.3% | -55.2% | -25% | -14.1% | -26.7% | -27.5% |
| Cc1c(C(=O)OCCCl)c(=O)n(-c2ccccc2)n1C | -43.4% | -56.2% | 4.7% | 19.6% | -33.5% | -0.55% |
| CC(C)(C)c1ccc2c(c1)CNCCNCCNCc1cc(C(C)(C)C)ccc1OCC1(CO2)COc2ccc(C(C)(C)C)cc2CNCCNCCNCc2cc(C(C)(C)C)ccc2OC1 | 91% (active) | 93% (active) | 92% (active) | 91.2% (active) | 92.2% (active) | 89.8% (active) |
| CCCCOCCOC(=O)c1ccccc1C(=O)OCCOCCCC | -5.75% | -42.4% | -49.4% | -49% | -23.1% | -25% |
| COc1ccc(CCO)cc1 | 0.55% | -36% | -15.9% | -10.2% | -31.1% | -33.2% |
| Cc1n[n+](Cc2ccccc2)c2sc(N)nn12 | 2.85% | 6.25% | -41.6% | 20% | 26.9% | -26.1% |
| N#CC(=S)Nc1ccc(Cl)c(Cl)c1 | -4.8% | 27.9% | 22.6% | -36% | -1.95% | 31.8% |
| CCOC(CCCl)c1ccccc1 (stereo not given) | 2.45% | -12.4% | -39.5% | 7.85% | 11.1% | -10.3% |
| O=C(O)COc1ccc(I)cc1I | 23.3% | -8.05% | -4.85% | -37.5% | 23.6% | 19.2% |
| c1ccc2c[n+](Cc3ccc4ccccc4n3)ccc2c1 | 13% | -4.3% | 4.05% | -60% | -9.9% | 9.9% |
| COc1cc2ccc1OCc1cccc(n1)COc1ccc(cc1OC)C=NCCNCCN=C2 | -4.6% | -22.8% | -14.9% | -21.8% | -17.3% | -17.4% |
| CCN(CC)P(=O)(c1ccc2c(c1)OCCOCCOCCOCCO2)N(CC)CC | 28.9% | 22.9% | 21.7% | 23.3% | 33.6% | 37% |
| N#Cc1ccc(/C=C/C(=O)c2ccccc2)cc1 | 13.4% | -20.1% | 5.8% | 6.8% | 13.9% | 9.05% |
| c1ccc(-c2cc(-c3ccncc3)cc(-c3ccncc3)n2)cc1 | 3.85% | -21% | 9.4% | 18.6% | -1.9% | -85.2% |
| CNN=C(C)C | -2.15% | 3.8% | -3.4% | -4.8% | 2.5% | -19.3% |
| Cc1ccc(S(=O)(=O)N2CN3CN(C2)CN(S(=O)(=O)c2ccc(C)cc2)C3)cc1 | 0.4% | -26.9% | -9.15% | 9.05% | 6.4% | -4.2% |
| O=C(O)C(Cc1ccc(OS(=O)(=O)Cc2ccccc2)cc1)NS(=O)(=O)Cc1ccccc1 (stereo not given) | 29.9% | 5.2% | 8.1% | 5.1% | 12.4% | 24.1% |
